KB-3-1 tox: kills parental KB-3-1 adenocarcinoma cells; KB-3-1 viability, CellTiter-Glo ATP luminescence, 72 h; Potency, µM (titrated, usually from 46.1 µM), usual class: cytotoxic; 400,000 tested, 1.4% active; note: % is set by controls: 0 for no effect and ±100 for the full control effect; nearly all actives have a fitted effect of over 60% in size
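KB-3-1 cells, DMEM (no phenol red) + 10% FBS; compound by pin transfer, 72 h, 37 °C. Readout: CellTiter-Glo luminescence after 10 min. Data normalized, curve-fitted.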
KB-V1 MDR tox: kills drug-selected multidrug resistant KB-V1 cells. KB-V1 MDR cells viability, CellTiter-Glo, 72 h. Potency, µM (highest dose often 46.1 µM), most hits filed as cytotoxic. 400,000 tested, 3.4% active. AID 1347076; note: % is set by controls: 0 for no effect and ±100 for the full control effect; nearly all actives have a fitted effect of over 60% in size
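In this primary screen, KB-V1 cells overexpressing P-gp are incubated with library compounds (lowest to highest concentration) for 72 h at 37 degrees C before a luminescent ATP viability read.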
HT1080NT lethal: kills 2HG-producing HT-1080-NT fibrosarcoma cells; Potency, µM (top dose mostly 46.1 µM), inactives show at the top dose activity, negative = less viability, hits mostly cytotoxic; AID 686970; 360,000 tested, 1.6% active; HT-1080-NT fibrosarcoma viability, CellTiter-Glo ATP luminescence, 48 h;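 note: NT is the 2HG producing partner of a matched IDH1 knockdown line; 0% = DMSO-treated cells and -100% = media-only wells without cells; nearly all actives have a fitted effect of over 55% in size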
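Luminescent CellTiter-Glo readout after 48 hours of compound exposure at 37 degrees C defined viability of HT-1080-NT cells. Activity was normalized to DMSO wells and cell-free media wells; concentration-response curves were fitted and assigned curve classes.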
MCF10A rerep: inducers of DNA re-replication in MCF 10A breast cells; AID 624296; 350,000 tested, 2.9% active; Potency, µM (doses to about 46.1 µM), without a hit: at the highest dose activity, positive = re-replication, usual class: activators; MCF 10A DNA re-replication, Hoechst nuclear intensity, 48 h; note: % of control where 0% means no effect; nearly all actives have a fitted effect of over 50% in size
SW480 rerep: induces DNA re-replication in SW480 colon adenocarcinoma cells | SW480 DNA re-replication, Hoechst DNA content imaging, 48 h | Potency, µM (titrated, usually from 46.1 µM), inactives show at the top dose re-replication activation, usual class: activators | 340,000 tested, 1.8% active | AID 624297; note: % of control where 0% means no effect; nearly all actives have a fitted effect of over 55% in size
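SW480 cells exposed to compounds for 48 hr at 37 C, 5% CO2, then Hoechst-stained 40 min. Nuclear DNA content imaged by fluorescence scanning (405 nm excitation, 500-530 nm emission); re-replication scored as increased high-intensity nuclei.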
HT1080 IDH1KD tx: kills HT-1080 cells with IDH1 knockdown; HT-1080 IDH1 knockdown viability, ATP luminescence, 48 h; Potency, µM (series often up to 46.1 µM), inactives show at the top dose activity, negative = toxicity, hits mostly cytotoxic; 360,000 tested, 2% active;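 note: 0% = DMSO wells and -100% = cell-free medium wells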
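Luminescent ATP read-out (CellTiter-Glo, 10 min at room temperature) after 48 h compound exposure at 37 °C gave viability of IDH1-knockdown HT-1080 cells. Activity was normalised to DMSO and cell-free wells, then fitted as concentration-response curves.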
Active calls of the source: *; i = inactive; ? = inconclusive; . = no result shown; [ ] = remark or other dose. In the library only some 7.9% were active in any assay of this set; here they are far more common. Calls come from the whole dose curve; as a rule, active = well fitted curve in the direction sought with a large enough effect; inconclusive = small, poorly fitted or top-dose-only effect, or another doubt; inactive = no such curve, though single readings can be large; an effect the other way counts as inactive or inconclusive. Potency is the fitted concentration of half-maximal effect.

SMILES	KB-3-1 tox	KB-V1 MDR tox	HT1080NT lethal	MCF10A rerep	SW480 rerep	HT1080 IDH1KD tx
Brc1ccc(CSc2nnc(Cc3c[nH]c4ccccc34)o2)cc1	i	18.4µM*	-5.1%	?	0.0%	-20.5%
Cc1cccc(NC(=O)c2sc3nc4c(c(-c5cccs5)c3c2N)CN(C)CC4)c1	i	i	-4.8%	16.4µM*	?	-13.3%
COCCn1c(SCc2nc(N)nc(Nc3ccccc3C)n2)nc2ccccc2c1=O	i	8.2µM*	-18.5%	23.1%	1.9%	4.3%
CCc1ccc(OCC(=O)Nc2ccncc2)c(Br)c1	?	9.2µM*	?	?	?	?
O=C(NCc1cccc(Br)c1)C1CC(c2ccc(C(F)(F)F)cc2)=NO1 (configuration not stated)	i	i	-8.3%	-14.9%	-3.8%	-7.7%
Cc1[nH]c(=O)[nH]c(=O)c1S(=O)(=O)N1CCCC(C(=O)NCc2ccccc2Cl)C1 (configuration not stated)	i	i	-6.9%	-3.5%	-4.5%	-0.5%
O=C(O)c1ccccc1NC(=O)C(c1ccccc1)c1ccccc1	i	i	0.0%	2.1%	19.8%	-9.3%
Cc1ccc(/C=C2\S/C(=N/S(=O)(=O)c3cccs3)NC2=O)cc1	i	i	21.8%	0.0%	-35.0%	0.3%
O=S(=O)(/N=C(/Nc1cccc2ccccc12)c1ccccc1)c1cccs1	?	i	-5.8%	4.2%	4.9%	-1.5%
Cc1cc(C)c[n+](C(C)C(=O)c2ccc(-c3ccccc3)cc2)c1 (configuration not stated)	5.8µM*	i	-18.8%	3.6%	4.4%	?
CCOC(=O)N1CCN(C(=O)CN(c2cccc(Cl)c2C)S(=O)(=O)c2ccc(C)cc2)CC1	i	i	.	.	.	.
O=C(NCCN1CCN(c2ccccc2)CC1)c1cccn2c(=O)c3cc(Cl)ccc3nc12	i	i	13.0%	4.11µM*	-1.4%	-3.9%
CC(=O)C(Cl)C(=O)Nc1ccccc1 (configuration not stated)	20.6µM*	i	?	?	?	?
COc1cccc(/C=N/NC(=O)CSc2ccccc2C)c1O	?	6.51µM*	?	?	?	25.9µM*
O=C1NC(c2ccc3ccccc3c2)Nc2ccccc21 (configuration not stated)	?	16.4µM*	?	.	.	?
CC(NC(=O)c1ccc(CS(C)(=O)=O)cc1)C1CC2CCC1C2 (configuration not stated)	i	i	0.2%	-5.1%	-2.4%	0.5%
Cc1ccc2ncc(C)c(C)c2c1	i	i	.	.	.	.
O=C(N/N=C/c1ccc2cccc(OCc3ccccc3)c2n1)c1ccc(Cl)cc1	i	?	?	?	-5.5%	?
COC(=O)C(Cc1cnc(Cl)s1)(C(=O)OC)c1ccc([N+](=O)[O-])cc1[N+](=O)[O-]	?	?	-3.2%	-22.2%	0.6%[9.22 µM]	-0.6%
CCOC(=O)c1[nH]c2ccc(OC)cc2c1NC(=S)N1CCN(c2cccc(C)c2C)CC1	i	i	?	14.6µM*	?	?
CCOC(=O)C1CCN(S(=O)(=O)c2ccc(OC)c(Cl)c2Cl)CC1	i	i	9.9%	7.6%	0.5%	20.7%
O=C(Nc1ccc(N2CCOCC2)cc1)Nc1ccc2nc(-c3ccco3)c(-c3ccco3)nc2c1	?	?	2.82µM*	9.2µM*	18.3%	5.01µM*
Nc1nc(Cl)cc(N2CCC(c3cc(-c4ccc(Cl)cc4)n[nH]3)CC2)n1	?	14.6µM*	22.4µM*	25.9µM*	16.4µM*	11.2µM*
COc1ccc2c(c1)C(=O)C(=O)N2CCS(=O)(=O)c1ccccc1	?	i	-6.9%	?	?	6.7%
CC(OC(=O)c1ccccc1C(=O)N(C)c1ccccc1)C(=O)Nc1ccc(C(N)=O)cc1 (configuration not stated)	i	i	2.6%	8.2%	1.1%	5.4%
SMILES	KB-3-1 tox	KB-V1 MDR tox	HT1080NT lethal	MCF10A rerep	SW480 rerep	HT1080 IDH1KD tx
COc1ccc(CNC(=O)C2CC(c3cccc([N+](=O)[O-])c3)=NO2)cc1 (configuration not stated)	i	i	0.8%	9.2µM*	0.1%	1.3%
Cc1ccc(Cl)cc1N1CCN(C(=O)CN2C(=O)COc3ccc(S(=O)(=O)N4CCCCCC4)cc32)CC1	?	25.9µM*	.	.	.	.
CCCc1cc(C(N)=O)c(NC(=O)c2ccoc2C)s1	i	i	?	2.3%	0.8%	?
COc1ccc(-c2nn(-c3ccccc3)cc2/C=C/C(=O)OCC(=O)Nc2ccccc2C#N)cc1	?	?	-11.8%	14.6µM*	1.3%	-20.4%
COc1cc2oc(=O)cc(CN3CCN(c4ccccc4F)CC3)c2cc1Cl	i	i	19.5%	.	.	23.4%
Cc1ccccc1SCc1noc(C(=O)NC(C)C)c1C(=O)O	i	i	-13.6%	-4.2%	-1.1%	-8.9%
COc1cc(NC(=O)c2ccccc2Cl)c2ncccc2c1	?	?	?	4.61µM*	?	?
Brc1ccc(-c2nc3ccc(Br)cn3c2Cc2ccccc2)cc1	?	i	?	.	.	?
O=C(Cn1nnc(-c2ccc(CN3CCOCC3)cc2)n1)Nc1nc(-c2ccccc2)cs1	i	18.4µM*	?	8.9%	6.6%	-14.5%
CCOC(=O)C1CCCN(C2CCN(Cc3nc(-c4ccccc4)no3)CC2)C1 (configuration not stated)	i	i	5.1%	-34.0%	4.5%	-0.1%
CC(=O)N(C(C)=O)c1c(C#N)c(C)n(-c2ccccc2)c1C(=O)c1ccccc1	i	?	-27.4%	6.51µM*	?	-22.3%
Cc1cc2nc(-c3ccco3)c(Cc3cccc(Cl)c3)n2c(C)c1Br	i	i	29.1µM*	.	.	20.6µM*
OC[C@@H]1[C@@H](c2ccccc2)C(c2ccccc2)=NN1c1ccccc1	i	i	4.4%	?	?	-0.9%

Screens (PubChem)
